The campaign covered roughly 370,000 compounds. About 1,100 (0.3%) were called active. Another 1% or so got no clear call; they are omitted. Shown is part of a subset that was picked to be rich in actives. Values without a mark were called inactive. Calls follow the shape of the dose curve; as a rule, active = well fitted activation curve with a large enough effect; inconclusive = small, poorly fitted or top-dose-only effect; inactive = flat fitted curve, though single readings scatter.
What follows are compounds tested against Relaxin receptor 1 (Homo sapiens) (UniProt Q9HBX9) (assay: qHTS Assay for Agonists of the Relaxin Receptor RXFP1). Details: HEK293T-RXFP1 cAMP TR-FRET, 30 min; series mostly up to 57.5 µM; activation: at the top concentration.
From the text: NIH Chemical Genomics Center [NCGC] NIH Molecular Libraries Probe Production Centers Network [MLPCN] MLPCN Grant: R03 MH085705-01A1 Assay Submitter (PI): Alexander Agoulnik NCGC Assay Overview: The relaxin hormone is involved in the variety of biological functions in normal tissues and diseases. The role of relaxin is well-established in female reproduction and parturition, mammary gland and endometrial development, maintenance of myometrial quiescence during pregnancy. Relaxin signaling through its G protein-coupled receptor (GPCR) RXFP1 results in ECM remodeling through regulation of collagen deposition, cell invasiveness, proliferation and overall tissue homeostasis. […] Recombinant human relaxin (rhRlx) is currently being tested in clinical trials as a protective agent in congestive heart failure, in treating severe preeclampsia, and as an anti-fibrotic agent in systemic sclerosis. Upon relaxin binding RXFP1 activation leads to the activation of adenylate cyclase (AC) via Gs. cAMP will activate PKA, which phosphorylates many signaling proteins. Thus, detection of cAMP increase is an easy and reliable indication of relaxin receptor activation. To screen for agonists of the relaxin receptor, a HEK293T cell line stably transfected with RXFP1 was used. RXFP1 activation was assayed by changes in cAMP levels as detected with a time-resolved fluorescence energy transfer (TR-FRET) cAMP detection kit.
NCGC Assay Protocol Summary: This is a cell-based assay for cAMP second messenger response to screen for agonists of the RXFP1 receptor. The assay was conducted in the presence of a PDE4 inhibitor (Ro 20174). The cells were lysed and the cAMP levels were measured with a TR-FRET cAMP kit. Presence of cAMP in the cell lysate disrupts binding between the cryptate-labeled anti-cAMP and d2-labeled cAMP pair, leading to a decrease in the TR-FRET signal. Data were normalized to the controls for basal activity (buffer only) and 100% activity (29 nM porcine relaxin). The EC50 values were determined from concentration-response data modeled with the standard Hill equation 1536-well assay protocol for the HEK293 RXFP1 cAMP assay: (1) Add 3 ul HEK293 RXFP1 cell culture. 2000 cells/well in DMEM/F12, 10% FBS, 1x Pen/Strep (dispensed offline with MultiDrop Combi). (2) Incubate 16-24 hr at 37C, 5% CO2. (3) Add 1 ul 400uM Ro20174 in DPBS, 0.05% BSA, 0.005% Tween 20. (3) Add 23 nl compounds in DMSO solution. Final concentration was 0.5 - 58 uM. (4) Incubate 30 min at 37C, 5% CO2. (5) Add 1 ul cAMP-d2 in lysis buffer (HTRF cAMP HiRange kit, CisBio). (6) Add 1 ul anti-cAMP antibody-cryptate in lysis buffer (HTRF cAMP HiRange kit, CisBio). (7) Incubate 30 min at room temperature. (6) Detect the assay plate in a ViewLux plate reader (PerkinElmer) with Ex=320 nm, Em1=615 nm and Em2=665 nm. Keywords: relaxin, RXFP1, RXFP2, G-protein coupled receptor, cAMP, agonist, high throughput screening, MLSMR, MLSCN, NIH Roadmap, qHTS and NCGC
% is scaled to controls: 0 for no effect and ±100 for the full control effect; potency is read from the fitted curve at half-maximal effect.
Also: nearly all actives have a fitted effect of over 60% in size.

Relaxin receptor 1 (Homo sapiens), sequence (Q9HBX9 whole entry, looked up): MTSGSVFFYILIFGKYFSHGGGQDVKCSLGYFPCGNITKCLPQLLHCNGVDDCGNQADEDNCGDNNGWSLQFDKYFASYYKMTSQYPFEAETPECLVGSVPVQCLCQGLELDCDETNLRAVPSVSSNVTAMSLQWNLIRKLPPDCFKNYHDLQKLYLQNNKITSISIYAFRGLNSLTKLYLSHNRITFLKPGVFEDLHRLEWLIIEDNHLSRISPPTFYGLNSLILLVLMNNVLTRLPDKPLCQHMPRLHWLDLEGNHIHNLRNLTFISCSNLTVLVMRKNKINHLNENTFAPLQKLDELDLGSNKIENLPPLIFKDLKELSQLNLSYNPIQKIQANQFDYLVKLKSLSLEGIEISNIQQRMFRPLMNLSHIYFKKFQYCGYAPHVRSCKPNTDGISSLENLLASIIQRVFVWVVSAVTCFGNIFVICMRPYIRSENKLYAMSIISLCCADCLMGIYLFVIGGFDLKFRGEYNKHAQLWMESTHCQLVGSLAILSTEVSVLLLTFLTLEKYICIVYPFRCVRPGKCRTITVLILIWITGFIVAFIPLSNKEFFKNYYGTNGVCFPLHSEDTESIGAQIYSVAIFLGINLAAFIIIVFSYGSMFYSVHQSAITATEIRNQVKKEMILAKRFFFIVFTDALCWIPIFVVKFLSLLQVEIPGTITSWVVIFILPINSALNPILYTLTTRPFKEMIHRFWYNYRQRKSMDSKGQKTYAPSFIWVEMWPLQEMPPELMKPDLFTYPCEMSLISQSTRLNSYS

**Q.** How did the “activation” value turn out when `COc1ccc(Cc2nc3ccc(C(=O)NCc4ccc(OC)cc4OC)cc3o2)cc1` was run?
**A.** The value was -1.3%.

**Q.** How did the “activation” value turn out when `CCOc1ccccc1C(=O)Nc1ccc2c(c1)N(C)C(=O)c1ccccc1S2` was run?
**A.** The value was 1.45%.

**Q.** Which “activation” value does the source give for `Cc1ccc(Nc2c(-c3ccc(Cl)cc3)nc3sccn23)c(C)c1` here?
**A.** The value was 0.704%.

**Q.** For `O=C(Cn1nc(Cc2cccnc2)c2ccccc2c1=O)N1CCN(c2ccccc2F)CC1`, which “activation” value is on record?
**A.** The value was 1.65%.

**Q.** With `O=C(Oc1ccccc1)Oc1ccc2c(c1)oc(=O)c1ccccc12` as the compound, how does the Potency read?
**A.** Its Potency is 7.94 µM (active).

**Q.** Which “activation” value does the source give for `CCCCNC(=O)CSc1nc2cc3c(cc2c(=O)n1CCCCCC(=O)NCc1ccc2c(c1)OCO2)OCO3` here?
**A.** The value was 0.833%.

**Q.** With `Cc1cccc(Cn2c(SCc3ccc(C(=O)N4CCC(C)CC4)cc3)nc3ccncc32)c1` as the compound, how does the “activation” value read?
**A.** The value was -0.29%.

**Q.** Which “activation” value does the source give for `COc1cc(OC)cc(C(=O)Nc2c(C(=O)Nc3ccc(F)cc3)oc3ccccc23)c1` here?
**A.** Its value is 21.3%.

**Q.** With `CCOC(=O)CNC(=O)CSc1ccc2nnc(-c3cccnc3)n2n1` as the compound, how does the Potency read?
**A.** Its Potency is 17.8 µM (active).

**Q.** `COc1ccc(-c2cn3c(n2)sc2cc(C(=O)Nc4ccc(F)cc4)ccc23)cc1` was tested. Which “activation” value did it give?
**A.** The value was 6.49%.

**Q.** With `Cn1nnnc1SCCNCc1ccc(Cl)c(Cl)c1` as the compound, how does the “activation” value read?
**A.** Its value is 6.77%.

**Q.** `CCC(C)Nc1oc(-c2ccc(COc3ccc(Cl)cc3)o2)nc1C#N` (stereo not drawn) was tested. Which “activation” value did it give?
**A.** The value was 0.927%.

**Q.** `Cc1cc(OCC(=O)NCC2(N(C)C)CCCCC2)cc(C)c1Cl` was tested. Which “activation” value did it give?
**A.** The value was 0.643%.

**Q.** With `Cn1c(=O)c2c(ncn2CC(=O)N2CCN(c3ccccc3)CC2)n(C)c1=O` as the compound, how does the “activation” value read?
**A.** Its value is 5.92%.

**Q.** With `CCCN1C(=O)C(O)(CC(=O)c2ccc(CC)cc2)c2cc(Br)ccc21` (stereo not drawn) as the compound, how does the “activation” value read?
**A.** Its value is 0.237%.

**Q.** How did the “activation” value turn out when `CCCC(=O)N1CCN(c2nc3c(OC)ccc(C)c3s2)CC1` was run?
**A.** Its value is -0.0199%.

**Q.** With `CC(C)CCSc1ncnc2c1oc1nc3c(cc12)COC(C)(C)C3` as the compound, how does the “activation” value read?
**A.** The value was 3.1%.

**Q.** For `O=C(Nc1ccc(Br)cc1)c1ccc(Br)c(S(=O)(=O)NCc2ccccc2)c1`, which “activation” value is on record?
**A.** The value was 2.11%.

**Q.** Which “activation” value does the source give for `CCCSc1ncc(Cl)c(C(=O)Nc2c(C(=O)Nc3ccccc3)oc3ccccc23)n1` here?
**A.** Its value is 1.04%.

**Q.** With `Cc1cc(NS(=O)(=O)c2ccc(NC(=O)c3ccccc3C)cc2)nc(C)n1` as the compound, how does the “activation” value read?
**A.** The value was 0.704%.

**Q.** How did the “activation” value turn out when `COc1ccc(Br)cc1CNC(=O)c1cc(=O)[nH]c2ccc(S(=O)(=O)N3CCCC3)cc12` was run?
**A.** Its value is 2.91%.

**Q.** For `O=c1c2sccc2nc(SCc2cc(=O)n3ccccc3n2)n1-c1ccc(Br)cc1`, which “activation” value is on record?
**A.** The value was 3.4%.

**Q.** Which “activation” value does the source give for `COc1ccc2c(c1)c(=O)c(C(=O)c1ccccc1)cn2CC(=O)Nc1ccc2c(c1)OCCO2` here?
**A.** The value was 0.33%.

**Q.** With `CCOC(=O)c1ccc(N2C(=O)c3[nH]nc(-c4ccccc4)c3C2c2ccc(C(C)C)cc2)cc1` (stereo not drawn) as the compound, how does the “activation” value read?
**A.** Its value is 1.54%.

**Q.** With `COc1cccc(C(=O)Nc2nnc(S(=O)(=O)N(C)c3ccccc3)s2)c1` as the compound, how does the “activation” value read?
**A.** The value was 1.2%.

**Q.** `CCC(C)c1ccc2oc(-c3ccc(NC(=O)c4cc5ccccc5o4)cc3)nc2c1` (stereo not drawn) was tested. Which “activation” value did it give?
**A.** The value was 13.4%.

**Q.** Which “activation” value does the source give for `Fc1ccc(-c2nn(-c3ccccc3Cl)c3c2cnc2ccccc23)cc1` here?
**A.** Its value is 1.05%.

**Q.** With `O=C(Nc1ccc2nc(SCC(=O)N3CCCc4ccccc43)sc2c1)c1ccc(Cl)cc1` as the compound, how does the “activation” value read?
**A.** The value was -0.685%.

**Q.** For `O=C(CSCc1cnn(-c2ccccc2)c1-n1cccc1)NCc1ccc(Cl)cc1`, which “activation” value is on record?
**A.** The value was 0.103%.

**Q.** For `CCOC(=O)c1c(C)[nH]c(CCC(=O)NCCCN2CCN(c3cccc(Cl)c3)CC2)c1C`, which “activation” value is on record?
**A.** Its value is 1.78%.

**Q.** With `COc1cccc(-c2nc(CS(=O)(=O)CC(=O)N3CCN(c4cc(C)ccc4C)CC3)c(C)o2)c1` as the compound, how does the “activation” value read?
**A.** The value was -2.79%.

**Q.** How did the “activation” value turn out when `CCCCC(=O)Nc1nnc(S(=O)(=O)N(C)Cc2ccco2)s1` was run?
**A.** The value was 0.754%.

**Q.** For `CC1CCN(C(=O)Cn2c(=O)n(-c3ccc(Cl)cc3)c(=O)c3c4c(sc32)CCC4)CC1`, which “activation” value is on record?
**A.** The value was 26.2%.

**Q.** Which “activation” value does the source give for `COc1ccc(NC(=O)CCc2nnc3n(CC(C)C)c(=O)c4ccccc4n23)cc1OC` here?
**A.** The value was 1.01%.

**Q.** With `COc1cccc(CNC(=O)Cn2ncn3c(cc4ccccc43)c2=O)c1` as the compound, how does the “activation” value read?
**A.** The value was 4.71%.

**Q.** Which “activation” value does the source give for `O=c1cc(-c2ccccc2)n2c(SCc3ccccc3)nnc2[nH]1` here?
**A.** The value was 6.6%.

**Q.** Which “activation” value does the source give for `CCc1ccc(NC(=O)CN2CCSc3ccc(S(=O)(=O)N4CCCC4)cc32)cc1` here?
**A.** Its value is 1.82%.

**Q.** `COc1ccc(C(=O)COC(=O)c2nn(C)c(=O)c3ccccc23)c(OC)c1` was tested. Which “activation” value did it give?
**A.** Its value is 2.52%.

**Q.** For `COc1ccc(CNC(=O)CSc2n[nH]c(-c3ccc(F)cc3)n2)cc1`, which “activation” value is on record?
**A.** The value was 1.03%.

**Q.** How did the “activation” value turn out when `CCC(=O)Nc1ccccc1-c1nc2ccccc2n(CC(=O)Nc2ccc(C)c(C)c2)c1=O` was run?
**A.** Its value is -4.71%.

**Q.** Which “activation” value does the source give for `CCCn1c(NCc2ccccc2F)nc2ccccc21` here?
**A.** The value was 1.98%.

**Q.** How did the “activation” value turn out when `O=C(CSc1ncnc2scc(-c3ccccc3)c12)NCc1ccc2c(c1)OCO2` was run?
**A.** The value was 3.7%.

**Q.** Which “activation” value does the source give for `COc1ccc2c(c1)Cc1sc(NC(=O)c3ccccc3Br)nc1-2` here?
**A.** Its value is -0.462%.

**Q.** `CC(=O)Nc1cccc(NC(=O)CSc2nccn2Cc2ccc3c(c2)OCO3)c1` was tested. Which “activation” value did it give?
**A.** The value was 2.66%.

**Q.** Which “activation” value does the source give for `CCOC(=O)c1ccc(CSc2nnc3cc(C)c4ccccc4n23)cc1` here?
**A.** The value was -0.266%.

**Q.** With `CCOc1cccc2sc(N3CCN(C(=O)C4CC4)CC3)nc12` as the compound, how does the “activation” value read?
**A.** The value was 2.27%.

**Q.** How did the “activation” value turn out when `Cc1ccc(S(=O)(=O)N(Cc2nc(-c3ccc(Cl)cc3)no2)C2CCCCC2)cc1` was run?
**A.** Its value is 0.473%.

**Q.** For `COc1ccc(Cn2ccnc2SCC(=O)Nc2ccc3c(c2)OCO3)cc1`, which “activation” value is on record?
**A.** Its value is 0.543%.

**Q.** How did the “activation” value turn out when `COc1ccccc1CNC(=O)C(=O)NCC(c1ccco1)S(=O)(=O)c1ccc(F)cc1` (stereo not drawn) was run?
**A.** Its value is -0.717%.

**Q.** How did the Potency turn out when `CCc1ccc(-n2c(SCc3cc(=O)n4cc(Br)ccc4n3)nc3[nH]ncc3c2=O)cc1` was run?
**A.** The Potency was 20 µM (active).

**Q.** `Cc1ccc(Cl)cc1N1CCN(S(=O)(=O)c2cc3[nH]c(=O)c(=O)[nH]c3cc2C)CC1` was tested. Which “activation” value did it give?
**A.** Its value is -0.379%.

**Q.** How did the “activation” value turn out when `CC(=O)N1CCCc2cc(S(=O)(=O)Nc3ccc(Cl)cc3F)ccc21` was run?
**A.** Its value is -0.63%.

**Q.** With `CCCN(CCC)CCNC(=O)c1ccc2c(c1)NC(=O)C(CS(=O)(=O)Cc1cccc(Br)c1)N2` (stereo not drawn) as the compound, how does the “activation” value read?
**A.** The value was 3.62%.

From PubChem BioAssay AID2676 (National Center for Advancing Translational Sciences (NCATS), 2010)
